Test results reported in PubChem BioAssay (Tox21).
Some compounds were tested as several samples or in several runs, with calls that do not always agree. Active and inactive are the calls of the source. Where a call stands in place of a potency, no number is given. Unless noted, calls follow the shape of the dose curve; as a rule, active = well fitted curve in the direction sought with a large enough effect in the repeat runs; inconclusive = weak or mixed curves; inactive = no such curve, though single readings can be large; an effect the other way counts as inactive or inconclusive.

What was measured:
[1] = qHTS assay to identify small molecule antagonists of the thyroid receptor (TR) signaling pathway - cell viability counter screen (AID 743064); also: nearly all actives have a fitted effect of over 50% in size
In short: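 In-well cytotoxicity read by CellTiter-Fluor (30 min, 37 C) following 23.5 h exposure of GH3 cells bearing a TRE-luciferase sensor. Compounds were added alongside 1 nM (final) T3 to drive TR transactivation.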

[2] = qHTS assay to identify small molecule antagonists of the thyroid receptor (TR) signaling pathway (AID 743065); also: series mostly up to about 70 µM; nearly all actives have a fitted effect of over 55% in size
In short: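 GH3.TRE-Luc rat pituitary cells carrying two TR response elements driving luciferase were plated for 4 h, given compound plus 1 nM T3 (final), and incubated 23.5 h at 37 C. ONE-Glo luminescence measured reporter inhibition; CellTiter-Fluor fluorescence tracked cytotoxicity.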

[3] = system: thyroid hormone receptor (rat, GH3 cells); assay: qHTS assay to identify small molecule agonists of the thyroid receptor (TR) signaling pathway (AID 743066; calls by dose curve)
[4] = target: Estrogen receptor (Homo sapiens) (UniProt P03372); assay: qHTS assay to identify small molecule antagonists of the estrogen receptor alpha (ER-alpha) signaling pathway (AID 743069; active = well fitted curve in the direction sought with a large enough effect in the signal ratio in the repeat runs, not every such curve was filed as active; inconclusive = weak or mixed curves, or effect the other way; inactive = no such curve, though single readings can be large or run the other way; the % refers to the signal ratio)
In short: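 Estradiol-stimulated ER-alpha-UAS-bla HEK293 cells, 18 hr compound exposure at 37C. LiveBLAzer B/G substrate, 2 hr RT, fluorescence read.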

[5] = qHTS assay to identify small molecule antagonists of the estrogen receptor alpha (ER-alpha) signaling pathway - cell viability counter screen (AID 743074; calls by dose curve;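 also: HEK293 cells carrying ER-alpha-UAS-bla reporter stimulated with 17beta-estradiol; nearly all actives have a fitted effect of over 45% in size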)
[6] = target: Estrogen receptor (Homo sapiens) (UniProt P03372); assay: qHTS assay to identify small molecule agonists of the estrogen receptor alpha (ER-alpha) signaling pathway (AID 743075; calls by dose curve;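 also: HEK293 GripTite cells with ER-alpha and UAS-driven beta-lactamase reporter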; also: potency is read from the fitted curve at half-maximal effect)
[7] = target: Estrogen receptor (Homo sapiens) (UniProt P03372); assay: qHTS assay to identify small molecule agonists of the estrogen receptor alpha (ER-alpha) signaling pathway using the BG1 cell line (AID 743079); also: nearly all actives have a fitted effect of over 20% in size; also: potency is read from the fitted curve at half-maximal effect
[8] = qHTS assay to identify small molecule antagonists of the estrogen receptor alpha (ER-alpha) signaling pathway using the BG1 cell line (AID 743080; calls by dose curve;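 also: BG1 cells stimulated with 17beta-estradiol alongside compound; nearly all actives have a fitted effect of over 25% in size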; also: potency is read from the fitted curve at half-maximal effect)
In short: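 Luciferase inhibition measured with ONE-Glo after 30 min at RT in BG1Luc4E2 cells given test compounds and 17beta-estradiol for 21.5 h at 37 C; CellTiter-Fluor viability read in the same wells beforehand.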

[9] = qHTS assay to identify small molecule antagonists of the estrogen receptor alpha (ER-alpha) signaling pathway using the BG1 cell line - cell viability counter screen (AID 743081);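 also: compound given together with 17beta-estradiol as the ER stimulus; series mostly up to about 70 µM; nearly all actives have a fitted effect of over 45% in size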
[10] = target: Aromatase (Homo sapiens) (UniProt P11511); assay: qHTS assay to identify aromatase inhibitors (AID 743083); also: series mostly up to about 70 µM; nearly all actives have a fitted effect of over 55% in size
Chain of Aromatase (Homo sapiens) (P11511 whole entry, looked up): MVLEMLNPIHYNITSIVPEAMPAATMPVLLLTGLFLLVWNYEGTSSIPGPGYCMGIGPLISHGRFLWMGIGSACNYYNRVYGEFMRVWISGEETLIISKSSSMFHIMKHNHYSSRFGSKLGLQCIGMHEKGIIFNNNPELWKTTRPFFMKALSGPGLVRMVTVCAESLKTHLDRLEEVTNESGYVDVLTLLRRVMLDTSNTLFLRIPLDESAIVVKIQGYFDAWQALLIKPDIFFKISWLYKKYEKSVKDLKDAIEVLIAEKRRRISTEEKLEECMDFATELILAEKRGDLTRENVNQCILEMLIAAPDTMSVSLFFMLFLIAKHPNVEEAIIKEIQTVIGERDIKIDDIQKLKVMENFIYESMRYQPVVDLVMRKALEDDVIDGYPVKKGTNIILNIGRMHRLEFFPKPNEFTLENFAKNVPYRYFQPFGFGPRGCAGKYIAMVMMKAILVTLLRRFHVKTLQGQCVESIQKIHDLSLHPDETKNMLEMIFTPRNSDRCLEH

Chain of Estrogen receptor (Homo sapiens) (P03372 whole entry, looked up): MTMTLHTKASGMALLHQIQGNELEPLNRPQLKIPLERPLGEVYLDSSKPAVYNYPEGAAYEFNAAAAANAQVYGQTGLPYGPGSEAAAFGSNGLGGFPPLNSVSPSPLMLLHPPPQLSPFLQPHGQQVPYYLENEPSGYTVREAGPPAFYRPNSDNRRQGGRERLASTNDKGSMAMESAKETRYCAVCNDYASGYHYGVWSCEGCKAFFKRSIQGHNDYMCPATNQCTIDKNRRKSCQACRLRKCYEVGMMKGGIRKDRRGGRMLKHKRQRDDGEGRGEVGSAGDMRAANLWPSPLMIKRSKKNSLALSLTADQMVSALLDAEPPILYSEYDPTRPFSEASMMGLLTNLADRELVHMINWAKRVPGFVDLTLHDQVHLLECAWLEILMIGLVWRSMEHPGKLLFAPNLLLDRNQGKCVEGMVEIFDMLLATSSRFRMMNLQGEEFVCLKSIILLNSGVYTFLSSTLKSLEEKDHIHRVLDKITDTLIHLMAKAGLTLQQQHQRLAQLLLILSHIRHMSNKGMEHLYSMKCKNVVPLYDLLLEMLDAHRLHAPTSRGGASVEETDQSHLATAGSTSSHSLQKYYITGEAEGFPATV

Row | SMILES | Potency [1] | Potency [2] | Potency [3] | outcome [4] | Potency [5] | Potency [6] | Potency [7] | Potency [8] | outcome [9] | Potency [10]
1 | CC(C)C[P+](C)(CC(C)C)CC(C)C | inactive | inactive | inactive | inactive | inactive | inactive | inactive | inactive | inactive | inactive
2 | CC/C=C/CCCCCCCCCCOC(C)=O | inactive | inactive | inactive | inactive | inactive | inactive | inactive | inactive | inactive | inactive
3 | Cc1ccc(OC(=O)CC(C)C)cc1 | inactive | inactive | inactive | inactive | inactive | inactive | inactive | inactive | inactive | inactive
4 | CCCCCCCCCCCCCCBr | inactive | inactive | inactive | inactive | inactive | inactive | inactive | inactive | inactive | inactive
5 | C=CCCCCCCCCCCCCCC | inactive | inactive | inactive | inactive | inactive | inactive | inactive | inactive | inactive | inactive
6 | O=C(OOC(=O)c1ccccc1)c1ccccc1 | inactive | inactive | inactive | inactive | inactive | inactive | inactive | inactive | inactive | inactive
7 | CN(C)CCc1c[nH]c2ccc(CS(=O)(=O)N3CCCC3)cc12 | inactive | inactive | inactive | inactive | inactive | inactive | inactive | inactive | inactive | inactive
8 | CCC(C)c1nccnc1OC (stereo not given) | inactive | inactive | inactive | inactive | inactive | inactive | inactive | inactive | inactive | inactive
9 | CNC(C)=O | inactive | inactive | inactive | inactive | inactive | inactive | inactive | inactive | inactive | inactive
10 | Cc1nc2ccc(Cl)cc2[nH]1 | inactive | inactive | inactive | inactive | inactive | inactive | inactive | inactive | inactive | inactive
11 | CCCCN=C(N)N=C(N)N | inactive | inactive | inactive | inactive | inactive | inactive | inactive | 16.8 µM (active) | inactive | inactive
12 | CC(=O)Nc1ccc(OCCOCCOc2ccc(NC(C)=O)cc2)cc1 | inactive | inactive | inactive | inactive | inactive | inactive | inactive | inactive | inactive | inactive
13 | CN(C)CCC[C@@]1(c2ccc(F)cc2)OCc2cc(C#N)ccc21 | inactive | inactive | inactive | inactive | inactive | inactive | inactive | inactive | inactive | inactive
14 | COC(=O)N/N=C/c1c[n+]([O-])c2ccccc2[n+]1[O-] | inactive | inactive | inactive | inactive | inactive | inactive | inactive | inactive | inactive | inactive
15 | Nc1ccc(C(=O)NCC(=O)O)cc1 | inactive | inactive | inactive | inactive | inactive | inactive | inactive | inactive | inactive | inactive
16 | CCCCCCCC(=O)N(C)C | inactive | inactive | inactive | inactive | inactive | inactive | inactive | inactive | inactive | inactive
17 | CCCCCCCCCCCCCCCC(=O)OC | inactive | inactive | inactive | inactive | inactive | inactive | inactive | inactive | inactive | inactive
18 | C=CCn1cc[n+](C)c1 | inactive | inactive | inactive | inactive | inactive | inactive | inactive | inactive | inactive | inactive
19 | O=S(=O)(O)CC(O)CCl (stereo not given) | inactive | inactive | inactive | inactive | inactive | inactive | inactive | inactive | inactive | inactive
20 | Cc1cc(C)c(N)c(Cl)c1 | inactive | inactive | inactive | inactive | inactive | inactive | inactive | inactive | inactive | inactive
21 | CCOC(=O)CC(C(C)=O)C(C)=O | inactive | inactive | inactive | inactive | inactive | inactive | inactive | inactive | inactive | inactive
22 | O=Cc1ccc(C(=O)O)cc1 | inactive | inactive | inactive | inactive | inactive | inactive | inactive | inactive | inactive | inactive
23 | CN(C)c1ccncc1 | inactive | inactive | inactive | inactive | inactive | inactive | inactive | inactive | inactive | inactive
24 | O=S(=O)(O)c1ccc(Cl)cc1 | inactive | inactive | inactive | inactive | inactive | inactive | inactive | inactive | inactive | inactive

Row | SMILES | Potency [1] | Potency [2] | Potency [3] | outcome [4] | Potency [5] | Potency [6] | Potency [7] | Potency [8] | outcome [9] | Potency [10]
25 | COc1cc(OC)cc(OC)c1 | inactive | inactive | inactive | inactive | inactive | inactive | inactive | inactive | inactive | inactive
26 | CCCCS | inactive | inactive | inactive | inactive | inactive | inactive | inactive | inactive | inactive | inactive
27 | CCOC(=O)CC | inactive | inactive | inactive | inactive | inactive | inactive | inactive | inactive | inactive | inactive
28 | Cc1ccc(N)nc1 | inactive | inactive | inactive | inactive | inactive | inactive | inactive | inactive | inactive | inactive
29 | CCCc1ccc(O)c(OC)c1 | inactive | inactive | inactive | inactive | inactive | inactive | inactive | inactive | inactive | inactive
30 | CC(CC(=O)Cl)CC(C)(C)C (stereo not given) | inactive | inactive | inactive | inactive | inactive | inactive | inactive | inactive | inactive | inactive
31 | N=C(N)S(=O)O | inactive | inactive | inactive | inactive | inactive | inactive | inactive | inactive | inactive | inactive
32 | Cc1ccccc1C#N | inactive | inactive | inactive | inactive | inactive | inactive | inactive | inactive | inactive | inactive
33 | Cc1ccc(NC(N)=O)cc1 | inactive | inactive | inactive | inactive | inactive | inactive | inactive | inactive | inactive | inactive
34 | CC(O)C(CO)C(C)O (stereo not given) | inactive | inactive | inactive | inactive | inactive | inactive | inactive | inactive | inactive | inactive
35 | NCC1CCC(C(=O)Oc2ccc(CCC(=O)O)cc2)CC1 (stereo not given) | inactive | inactive | inactive | inactive | inactive | inactive | – | 26.6 µM (active) | inactive | –
36 | CC(=O)Nc1ccc(S(=O)(=O)Nc2cc(C)on2)cc1 | inactive | inactive | inactive | inactive | inactive | inactive | inactive | inactive | inactive | inactive
37 | O=C(CCBr)N1CCN(C(=O)CCBr)CC1 | inactive | inactive | inactive | inactive | inactive | inactive | inactive | inactive | inactive | inactive
38 | O=C(c1ccccc1)c1cccc(O)c1 | inactive | inactive | inactive | – | inactive | 49.7 µM [inconclusive] (active) | 15.6 µM (active) | – | inactive | inactive
39 | NS(=O)(=O)c1cc2c(cc1C(F)(F)F)NCNS2(=O)=O | inactive | inactive | inactive | inactive | inactive | inactive | inactive | inactive | inactive | inactive
40 | O=C1c2ccccc2C(=O)N1CO | inactive | inactive | inactive | inactive | inactive | inactive | inactive | inactive | inactive | inactive
41 | N[C@H]1C(O)O[C@H](CO)[C@@H](O)[C@@H]1O (stereo not given in full) | inactive | inactive | inactive | inactive | inactive | inactive | 0.531 µM (active) | inactive | inactive | inactive
42 | C[n+]1ccccc1/C=N/O | inactive | inactive | inactive | inactive | inactive | inactive | inactive | inactive | inactive | inactive
43 | Cc1cc(O)c(Cl)cc1C | inactive | inactive | inactive | inactive | inactive | inactive | inactive | inactive | inactive | inactive
44 | C[C@@H]1NC(=O)[C@@H](N)CNC(=O)[C@H](C2CCNC(N)=N2)NC(=O)/C(=C/NC(N)=O)NC(=O)[C@H](CNC(=O)C[C@@H](N)CCCN)NC1=O (stereo not given in full) | inactive | inactive | inactive | inactive | inactive | inactive | 29.8 µM (active) and inactive | inactive | inactive | inactive
45 | Cc1cccc(N)n1 | inactive | inactive | inactive | inactive | inactive | inactive | inactive | inactive | inactive | inactive
46 | C=COCCCCO | inactive | inactive | inactive | inactive | inactive | inactive | inactive | inactive | inactive | inactive
47 | CCN1CCN(C(=O)N[C@@H](C(=O)N[C@@H]2C(=O)N3[C@@H]2SC(C)(C)[C@H]3C(=O)O)c2ccccc2)C(=O)C1=O | inactive | inactive | inactive | inactive | – | inactive | inactive | inactive | inactive | inactive
48 | C[C@@H]1CC[C@@]2(OC1)O[C@H]1C[C@H]3[C@@H]4CC[C@H]5C[C@@H](O)CC[C@]5(C)[C@H]4CC(=O)[C@]3(C)[C@H]1[C@@H]2C | inactive | inactive | inactive | inactive | inactive | inactive | inactive | inactive | inactive | inactive
